Data from PubChem BioAssay (NCI).
Compounds without any hit were thinned out: in the full panel of roughly 79,000, 15% have a hit. Activity calls are given as the source filed them. Cut-off read from the data, not from the text of the source: active = growth inhibition above about 70%; inactive = the rest.

How the values were obtained:
[1] = NCI Yeast Anticancer Drug Screen. Data for the rad52 strain (AID 147);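 note: 0% = growth of vehicle-treated control cultures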; conditions: S. cerevisiae rad52 mutant growth inhibition, hits give high values
Outline: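 Genetically altered yeast (DNA damage repair defect) treated with compound; inhibition calculated relative to vehicle.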

[2] = NCI Yeast Anticancer Drug Screen. Data for the wt1 strain (AID 149);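 note: 0% = growth of vehicle-treated wt1 cultures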; conditions: S. cerevisiae wt1 strain (SPY 50644) growth inhibition, hits give high values
Outline: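 Each compound is tested on wt1 yeast and the loss of growth versus vehicle gives the inhibition value.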

[3] = NCI Yeast Anticancer Drug Screen. Data for the rad50EPP+ strain (AID 151);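 note: 0% = growth of vehicle-treated control cultures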; conditions: S. cerevisiae rad50 mutant strain, hits give high values
Outline: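 Strain rad50EPP+; compound exposure; % growth inhibition vs vehicle.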

[4] = NCI Yeast Anticancer Drug Screen. Data for the mgt1 strain (AID 153); conditions: S. cerevisiae mgt1 mutant growth inhibition, hits give high values
Outline: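 Read-out: yeast growth inhibition vs vehicle control. Strain mgt1, drawn from a panel altered in DNA damage repair or cell cycle control.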

[5] = NCI Yeast Anticancer Drug Screen. Data for the rad50 strain (AID 155);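 note: 0% = growth of vehicle-only cultures of the same strain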; conditions: S. cerevisiae rad50 strain growth inhibition, hits give high values
Outline: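 Vehicle-treated cultures provide the reference for the growth inhibition reported for compound-exposed, repair-deficient yeast.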

[6] = NCI Yeast Anticancer Drug Screen. Data for the mec2-1 strain (AID 157); conditions: S. cerevisiae mec2-1 strain, hits give high values
Outline: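 Cells of the genetically defined mec2-1 yeast strain are incubated with test compound. Inhibition of growth is calculated against vehicle-treated controls.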

[7] = NCI Yeast Anticancer Drug Screen. Data for the rad14 strain (AID 159);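 note: 0% = growth of vehicle-treated control cultures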; conditions: S. cerevisiae rad14 strain growth inhibition, hits give high values
Outline: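 Inhibition of growth is reported for a repair-deficient yeast mutant following compound treatment, calculated relative to cultures that received vehicle.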

[8] = NCI Yeast Anticancer Drug Screen. Data for the sgs1 mgt1 strain (AID 161);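 note: 0% = growth of cultures given vehicle only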; conditions: S. cerevisiae sgs1 mgt1 strain, hits give high values
Outline: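 Read-out: growth inhibition vs vehicle controls. Cells: mutant yeast strain deficient in DNA damage repair.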

[9] = NCI Yeast Anticancer Drug Screen. Data for the CLN2oe strain (AID 163);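 note: 0% = growth of vehicle-only control cultures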; conditions: S. cerevisiae CLN2oe strain, hits give high values
Outline: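 Strain altered in cell-cycle control, incubated with compound; growth compared to solvent-treated controls.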

[10] = NCI Yeast Anticancer Drug Screen. Data for the cln2 rad14 strain (AID 165);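 note: 0% = growth equal to vehicle treated cultures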; conditions: S. cerevisiae cln2 rad14 strain, hits give high values
Outline: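 The screen exposed genetically defined yeast (cln2 rad14) to test compounds and scored growth inhibition relative to vehicle-treated controls.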

[11] = NCI Yeast Anticancer Drug Screen. Data for the bub3 strain (AID 167); conditions: S. cerevisiae bub3 mutant strain, hits give high values
Outline: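 Mutant yeast screening strain plus compound; vehicle-treated cultures serve as the 0% inhibition reference.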

[12] = NCI Yeast Anticancer Drug Screen. Data for the mlh1 strain (AID 171);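 note: 0% = growth of vehicle-treated control cultures of the same strain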; conditions: S. cerevisiae mlh1 strain growth inhibition, hits give high values
Outline: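 Yeast screen: mutant strain plus compound, growth scored against vehicle control wells.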

[13] = NCI Yeast Anticancer Drug Screen. Data for the sgs1 strain (AID 173);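 note: 0% = growth of vehicle-only control cultures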; conditions: S. cerevisiae sgs1 mutant, hits give high values
Outline: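 Inhibition of yeast growth served as the measure. The mutant strain was treated with each compound, and growth was normalised to cultures receiving vehicle alone.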

[14] = NCI Yeast Anticancer Drug Screen. Data for the mlh1 rad18 strain (AID 175); conditions: S. cerevisiae mlh1 rad18 strain growth inhibition, hits give high values
Outline: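 Compound-treated yeast growth, normalised to vehicle controls. Strain bears defined DNA repair mutations.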

[15] = NCI Yeast Anticancer Drug Screen. Data for the rad18 strain (AID 177); conditions: S. cerevisiae rad18 mutant growth inhibition, hits give high values
Outline: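 Inhibition values reflect reduced yeast growth compared with vehicle-treated controls, using a strain engineered with a DNA damage repair defect.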

[16] = at 5.0 µM (retest, dose inferred, filed as 0.5)
[17] = at 50.0 µM (retest, dose inferred, filed as 5.0)

Measured: growth inhibition

CC1CCC(C2=CSC3CCCCC3N2)CC1 (stereo not drawn)
inactive: [1]; at 1.2 µM 21% | [1]; at 3.7 µM 21% | [1]; at 11.0 µM 21% | [1]; at 33.0 µM 37% | [2]; at 1.2 µM 14% | [2]; at 3.7 µM -2% | [2]; at 11.0 µM 3% | [2]; at 33.0 µM 31% | [2]; at 100.0 µM 65% | [3]; at 1.2 µM 1% | [3]; at 3.7 µM -14% | [3]; at 11.0 µM -8% | [3]; at 33.0 µM 14% | [4]; at 1.2 µM -1% | [4]; at 3.7 µM 4% | [4]; at 11.0 µM 9% | [4]; at 33.0 µM 32% | [5]; at 1.2 µM 16% | [5]; at 3.7 µM 23% | [5]; [16] 17% | [5]; at 11.0 µM 20% | [5]; at 33.0 µM 37% | [5]; [17] 13% | [5]; at 50.0 µM 43% | [6]; at 1.2 µM -36% | [6]; at 3.7 µM 5% | [6]; [16] -6% | [6]; at 11.0 µM 3% | [6]; at 33.0 µM 14% | [6]; at 50.0 µM 56.5% | [7]; at 1.2 µM -20% | [7]; at 3.7 µM -16% | [7]; at 11.0 µM -11% | [7]; at 33.0 µM -6% | [8]; [16] -4% | [8]; [17] 28% | [8]; at 50.0 µM 51.1% | [9]; at 1.2 µM -3% | [9]; at 3.7 µM 13% | [9]; at 11.0 µM 0% | [9]; at 33.0 µM 22% | [9]; at 100.0 µM 45% | [10]; [16] 32% | [10]; [17] 42% | [10]; at 50.0 µM 11.6% | [11]; at 1.2 µM 5% | [11]; at 3.7 µM -4% | [11]; [16] 42% | [11]; at 11.0 µM 5% | [11]; at 33.0 µM 29% | [11]; at 50.0 µM 66% | [12]; at 1.2 µM 6% | [12]; at 3.7 µM 4% | [12]; at 11.0 µM 11% | [12]; at 33.0 µM 28% | [13]; at 1.2 µM 15% | [13]; at 3.7 µM 5% | [13]; at 11.0 µM 14% | [13]; at 33.0 µM 35% | [13]; at 100.0 µM 67% | [14]; [16] 7% | [14]; at 50.0 µM 38.8% | [15]; at 1.2 µM -5% | [15]; at 3.7 µM -6% | [15]; at 11.0 µM -6% | [15]; at 33.0 µM 3% | [15]; at 100.0 µM 45%
active: [1]; at 100.0 µM 78% | [3]; at 100.0 µM 71% | [4]; at 100.0 µM 91% | [5]; at 100.0 µM 74% | [6]; [17] 71% | [6]; at 100.0 µM 80% | [7]; at 100.0 µM 76% | [11]; [17] 84% | [11]; at 100.0 µM 73% | [12]; at 100.0 µM 74% | [14]; [17] 85%
